Records with an inconclusive call do not appear. Activity calls are given as the source filed them. The call rests on the fitted dose curve; in most records, active means well fitted inhibition curve with a large enough effect; inconclusive means small, poorly fitted or top-dose-only effect; inactive means flat fitted curve, though single readings scatter.
Assays:
CRL-7250 = normal cell line; assay: Cytotoxic Profiling of Annotated Libraries Using Quantitative High-Throughput Screening (AID 1296008); conditions: Five cell lines viability, CellTiter-Glo ATP luminescence, 48-72 h; max response: active compounds read low; on max response: on the % scale 0 is the no-effect control and ±100 the full control effect
Outline: (§1)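 Cytotoxicity was measured as CellTiter-Glo ATP luminescence, read after 10 min at room temperature. Compound treatment of the cells lasted 48 or 72 hr at 37 degrees Celsius in a qHTS format.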

HEK293 = assay: as above; conditions: Five cell lines viability, CellTiter-Glo ATP luminescence, 48-72 h; max response: active compounds read low
Outline: as §1

HaCat = assay: as above; conditions: Five cell lines viability, CellTiter-Glo ATP luminescence, 48-72 h; max response: active compounds read low
Outline: as §1

KB-3-1 = assay: as above; conditions: Five cell lines viability, CellTiter-Glo ATP luminescence, 48-72 h; max response: active compounds read low
Outline: as §1

NIH3T3 = assay: as above; conditions: Five cell lines viability, CellTiter-Glo ATP luminescence, 48-72 h; max response: active compounds read low
Outline: as §1

HEK293T = assay: qHTS assay to identify novel small-molecules to repurpose for Merkel cell carcinoma treatment (AID 1296009); conditions: MCC and control cell lines, CellTiter-Glo viability, 72 h; series mostly up to 44.8 µM
Outline: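 After compound transfer in DMSO, plates were kept 72 hr at 37 degree celsius. Luminescent ATP signal from CellTiter-Glo served as viability measure, normalized against DMSO and no-cell controls.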
Further: nearly all actives have a fitted effect of over 60% in size.

CC1CCC2(C)C(CC(O)C(O)C23CO3)C1(C)CCC1=CC(O)OC1=O (stereo not drawn)
inactive: max response (CRL-7250) 3.32% | outcome (HEK293) | max response (HaCat) 0.263% | max response (KB-3-1) -2.97% | max response (NIH3T3) -4.84% | Potency (HEK293T)

CC[C@H](/C=C/[C@@H](C)[C@H]1CC[C@H]2[C@@H]3CC=C4C[C@@H](O)CC[C@]4(C)[C@H]3CC[C@]12C)C(C)C
inactive: max response (CRL-7250) -4.85% | outcome (HEK293) | max response (HaCat) 0.322% | outcome (KB-3-1) | outcome (NIH3T3) | outcome (HEK293T) inactive [at 4.96 µM]

C=C(C(=O)OC)C1CCC2(C)C(O[C@@H]3O[C@H](CO)[C@@H](O)[C@H](O)[C@H]3O)CC(=O)C(C)C2C1O (stereo partly drawn)
inactive: max response (CRL-7250) 1.28% | outcome (HEK293) | max response (HaCat) -1.72% | outcome (KB-3-1) | outcome (NIH3T3) | Potency (HEK293T)

CC(C(=O)O)C1CCC2(C)C3C(=O)C=C4C(CCC(=O)C4(C)C)C3(C)CCC12C (stereo not drawn)
inactive: max response (CRL-7250) 0.281% | outcome (HEK293) | max response (HaCat) -2.22% | outcome (KB-3-1) | outcome (NIH3T3) | Potency (HEK293T)

COC(=O)C1=CO[C@@H](O[C@@H]2O[C@H](CO)[C@@H](O)[C@H](O)[C@H]2O)[C@@H]2[C@@](C)(O)[C@@H](O)C[C@]12O
inactive: max response (CRL-7250) -11.5% | outcome (HEK293) | max response (HaCat) 3.45% | max response (KB-3-1) 1.93% | max response (NIH3T3) -0.0114% | Potency (HEK293T)

CC(=O)O[C@H](C[C@@H](C)[C@H]1C(=O)[C@H](O)[C@@]2(C)[C@@H]3CCC4C(C)(C)[C@@H](O[C@@H]5OC[C@H](O)[C@H](O)[C@H]5O)CC[C@@]45C[C@@]35CC[C@]12C)[C@@H]1OC1(C)C (stereo partly drawn)
inactive: max response (CRL-7250) 0.817% | outcome (HEK293) | max response (HaCat) 2.98% | outcome (KB-3-1) | outcome (NIH3T3) | Potency (HEK293T)

C=C1CCC2C(C)(COC3OC(COC(=O)CC(=O)O)C(O)C(O)C3O)CCCC2(C)C1CCC1=CCOC1=O (stereo not drawn)
inactive: outcome (CRL-7250) | outcome (HEK293) | max response (HaCat) -2.95% | outcome (KB-3-1) | outcome (NIH3T3) | Potency (HEK293T)

CC1(C)CC[C@]2(C(=O)O)CC[C@]3(C)C(=CCC4[C@@]5(C)CC[C@H](O[C@@H]6O[C@H](C(=O)O)[C@@H](O)[C@H](O)[C@H]6O)C(C)(CO)C5CC[C@]43C)C2C1 (stereo partly drawn)
inactive: max response (CRL-7250) 4.13% | outcome (HEK293) | max response (HaCat) -0.619% | outcome (KB-3-1) | max response (NIH3T3) -4.92% | Potency (HEK293T)

CO[C@@]12CC3[C@@H]([C@@H](O)[C@@H](OC(C)=O)C4[C@](C)(COC(C)=O)CCC[C@]34C)[C@@H](C)C1=CC(=O)O2 (stereo partly drawn)
inactive: outcome (CRL-7250) | outcome (HEK293) | max response (HaCat) 3.42% | outcome (KB-3-1) | outcome (NIH3T3) | Potency (HEK293T)

CC(=O)OC[C@]1(O)[C@H]2[C@H](OC(=O)CC(C)C)OC=C(CO[C@@H]3O[C@H](CO)[C@@H](O)[C@H](O)[C@H]3O)[C@H]2C[C@@H]1O
inactive: outcome (CRL-7250) | outcome (HEK293) | max response (HaCat) -3.61% | outcome (KB-3-1) | outcome (NIH3T3) | Potency (HEK293T)

Cn1c(=O)c2nc(/C=C/c3cccc(Cl)c3)n(C)c2n(C)c1=O
inactive: outcome (CRL-7250) | outcome (HEK293) | max response (HaCat) -5.76% | outcome (KB-3-1) | max response (NIH3T3) -2.68% | Potency (HEK293T)

CC1=C(C)C(=O)OC(C(C)(O)C2CCC3C4CC=C5CC(OC6OC(COC7OC(CO)C(O)C(O)C7O)C(O)C(O)C6O)CC(O)C5(C)C4CCC32C)C1 (stereo not drawn)
inactive: max response (CRL-7250) -12.7% | outcome (HEK293) | max response (HaCat) -5.11% | max response (KB-3-1) 2.61% | max response (NIH3T3) -0.0747% | Potency (HEK293T)

CN1C(=O)c2ccccc2-n2c(nc3ccccc3c2=O)[C@@]12O[C@H]2c1ccccc1
inactive: max response (CRL-7250) -8.37% | outcome (HEK293) | max response (HaCat) -0.431% | outcome (KB-3-1) | outcome (NIH3T3) | Potency (HEK293T)

COC12CC3C(C(C)C1=CC(=O)O2)C(O)C(OC(C)=O)C1C(C)(C)C(OC(C)=O)CCC31C (stereo not drawn)
inactive: max response (CRL-7250) 0.349% | outcome (HEK293) | max response (HaCat) -18.1% | outcome (KB-3-1) | outcome (NIH3T3) | Potency (HEK293T)

C[C@H]1CC[C@@]2(OC1)O[C@H]1CC3C4CC=C5C[C@H](O)C[C@@H](O[C@@H]6O[C@@H](C)[C@H](O)[C@@H](O)[C@H]6O[C@@H]6O[C@@H](C)[C@H](O)[C@@H](O)[C@H]6O)[C@]5(C)C4CC[C@]3(C)[C@H]1[C@@H]2C (stereo partly drawn)
inactive: max response (CRL-7250) -7.49% | outcome (HEK293) | max response (HaCat) -9.03% | outcome (KB-3-1) | max response (NIH3T3) 0.342% | Potency (HEK293T)

CC1(C)CCC(C)(C)c2cc3c(cc21)Sc1ccccc1N=C3c1ccc(C(=O)O)cc1
inactive: outcome (CRL-7250) | outcome (HEK293) | max response (HaCat) -6.28% | max response (KB-3-1) -15.5% | max response (NIH3T3) 3.93% | Potency (HEK293T)

COc1ccccc1CC(C(=O)O)N(C)C(=O)c1ccccc1 (stereo not drawn)
inactive: max response (CRL-7250) 0.437% | outcome (HEK293) | max response (HaCat) 1.79% | max response (KB-3-1) 2.61% | max response (NIH3T3) -9.18% | Potency (HEK293T)

C=CC(C)(O)CO[C@@H]1O[C@H](CO)[C@@H](O)[C@H](O)[C@H]1O (stereo partly drawn)
inactive: max response (CRL-7250) -1.51% | outcome (HEK293) | max response (HaCat) -30.3% | max response (KB-3-1) 1.27% | max response (NIH3T3) -4.31% | Potency (HEK293T)

Source: PubChem BioAssay (NCATS)
